Results on 22 compounds are retold here after PubChem BioAssay AID1053126 (Broad Institute, 2014).

Measured potencies and affinities stand elsewhere. Unmarked numbers belong to inactive results.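 Rule for the calls: active = cell killing with a fitted half-effect concentration at or below twice the top valid dose; inconclusive = flat curve with 30 to 70 percent drop, or poor fit; inactive = the rest.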

A short description of the assay: HEK293T cell cytotoxicity, dose response, cytotoxicity control, ATP luminescence, cherry-pick, set 6 (AID 1053126).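 Note: 0% = neutral control wells and -100% = mitoxantrone 10 µM positive control.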 The conditions noted are these: HEK293T viability, CellTiter-Glo ATP luminescence, 72 h; series mostly up to 26 µM; activity change, negative = cytotoxicity: at the top concentration. Background: ATP-based viability assays read luminescence as a measure of living cells.
For the compound `CCN(CC)c1ccc2c(C)c(Cl)c(=O)oc2c1`, the “activity change, negative = cytotoxicity” value was 15.3%.
As for `Cc1cccn2c(=O)c3cc(C(=O)NCC4CCCO4)c(=N)n(CC4CCCO4)c3nc12` (configuration not stated), the “activity change, negative = cytotoxicity” value was 1.69%.
Then `CC1(C)CC(=O)C2=C(C1)OC(N)=C(C#N)[C@@H]2c1ccccc1[N+](=O)[O-]`, with -7.08%; and `Cn1cnc(S(=O)(=O)Nc2ccc(OC(F)(F)F)cc2)c1`, with 16.4%; and `Cn1cc(C(c2ccccc2OCC(=O)O)c2cn(C)c3ccccc23)c2ccccc21`, with -5.72%.
Consider `CN(C)/C=C/C(=O)c1c(F)cccc1F`, for which the “activity change, negative = cytotoxicity” value is 3.37%.
The result for `N=c1oc2cc(O)ccc2cc1C(=O)Nc1nc2ccccc2s1` reads -12.6%; that for `C/C(=N\NC(=O)CC#N)c1cc2ccc(O)cc2oc1=O`, 12.9%; that for `COCCCn1c(=N)c(C(=O)NC2CCCCC2)cc2c(=O)n3ccccc3nc21`, 22.6%.
The result for `O=c1c2ccccc2n(CC(O)CN2CCCCC2)c2ccccc12` (configuration not stated) reads -7.07%.
Then `COc1ccc(C2C3=C(CC(C)(C)CC3=O)N(C)C3=C2C(=O)CC(C)(C)C3)cc1`, with -3.74%.
On to `CC(=O)N=c1c(C#N)cc2c(=O)n3ccccc3nc2n1CCCOC(C)C`, for which the “activity change, negative = cytotoxicity” value is 0.076%.
The result for `Nn1c(SCC(=O)N2CCCC2)nnc1-c1cccs1` reads -3.98%.
The result for `CSc1ccc(Cn2c(C)c(C(=O)NCCC#N)sc2=O)cc1` reads -0.568%; that for `CCCCCCc1cc2cc(S(=O)(=O)c3ccc(C)cc3)c(=O)oc2cc1O`, 59.9%; that for `CSc1ccc(Cn2c(C)c(C(=O)NCc3cccc(Cl)c3)sc2=O)cc1`, -20.5%.
`CCCN1CCc2c(sc(NC(=O)C3CCN(S(=O)(=O)c4cccs4)CC3)c2C(N)=O)C1`: the “activity change, negative = cytotoxicity” value is -19.9%.
Then `CCN(CC)CCCNc1nc(C)cc(COC)c1C#N`, with -13.8%.
On to `CCCOc1ccccc1/C=C1\SC(N)=NC1=O`, for which the “activity change, negative = cytotoxicity” value is -4.46%.
Then `CC(C)CCN1C(=O)c2cccc3c(N)ccc(c23)C1=O`, with -10.8%; and `O=C(NCc1nnnn1-c1ccc(Cl)cc1)C1CC(=O)N(c2ccc(F)cc2)C1` (configuration not stated), with 19.6%.
The result for `Cc1ccc2c(c1)N(C(=O)CCC(=O)NCCCN1CCOCC1)CC(C)O2` (configuration not stated) reads -8.52%.
